Results filed as inconclusive are left out. Calls of active or inactive are those of the source. Unless noted, calls follow the shape of the dose curve; as a rule, active = well fitted curve in the direction sought with a large enough effect; inconclusive = small, poorly fitted or top-dose-only effect, or another doubt; inactive = no such curve, though single readings can be large; an effect the other way counts as inactive or inconclusive.
Assays:
[1] = target: DNA repair nuclease/redox regulator APEX1 (Homo sapiens) (UniProt P27695); test: qHTS Validation Assay for Inhibitors of the Human Apurinic/apyrimidinic Endonuclease 1 (APE1) (AID 1705;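 also: TAMRA fluorescence gain over two minutes as APE1 cuts a quenched THF abasic duplex; series mostly up to about 57 µM; % is scaled to controls: 0 for no effect and ±100 for the full control effect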)
How it was run: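 Substrate: 50 nM final fluorophore/quencher THF-abasic duplex. Enzyme preincubated with compounds 15 min, RT. Progress derived from fluorescence difference, third minus first kinetic read.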

[2] = Counterscreen for APE1 Inhibitors: Fluorescent Dye Displacement Validation Assay (AID 1707);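 also: plate controls were ThO with dsDNA and no compound for no effect and ThO without dsDNA for full effect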
How it was run: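 Loss of Thiazole Orange fluorescence marks promiscuous DNA binders. The dye (250 nM) is mixed with 50 nM abasic-site dsDNA in pH7.5 Tris buffer containing MgCl2, then compounds are added and emission is read once.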

[3] = qHTS for differential inhibitors of proliferation of Plasmodium falciparum line GB4 (AID 1816); settings: Potency: Plasmodium falciparum GB4 proliferation inhibition;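 also: parasite growth measured after 72 h incubation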; also: potency is read from the fitted curve at half-maximal effect
[4] = qHTS for differential inhibitors of proliferation of Plasmodium falciparum line 3D7 (AID 1876); also: potency is read from the fitted curve at half-maximal effect
[5] = qHTS for differential inhibitors of proliferation of Plasmodium falciparum line D10 (AID 1877);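 also: parasites grown with compound for 72 h before DNA staining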; also: potency is read from the fitted curve at half-maximal effect
[6] = qHTS for differential inhibitors of proliferation of Plasmodium falciparum line Dd2 (AID 1882); settings: Potency: Plasmodium falciparum Dd2 proliferation inhibition; also: nearly all actives have a fitted effect of over 65% in size; also: potency is read from the fitted curve at half-maximal effect
How it was run: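 SYBR Green DNA fluorescence (ex 485, em 535 nm) after overnight lysis quantifies parasite growth; compound exposure lasted 72 h at 37 C on infected red cells at 2.5% hematocrit, 0.3% parasitemia (final). Artemisinin 0.29 uM and vehicle wells define normalization.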

[7] = qHTS for differential inhibitors of proliferation of Plasmodium falciparum line W2 (AID 1883); settings: Potency: Plasmodium falciparum W2 proliferation inhibition;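 also: parasites grown with compound for 72 h before lysis and staining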; also: potency is read from the fitted curve at half-maximal effect
[8] = qHTS for differential inhibitors of proliferation of Plasmodium falciparum line HB3 (AID 1886); settings: Potency: Plasmodium falciparum HB3 proliferation inhibition;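 also: parasites grown with compound for 72 h before SYBR Green readout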; also: potency is read from the fitted curve at half-maximal effect
[9] = target: ATP-dependent DNA helicase Q1 (Homo sapiens) (UniProt P46063); test: qHTS Validation Assay for Inhibitors of RecQ-Like Dna Helicase 1 (RECQ1) (AID 2353);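 also: plate controls were DMSO vehicle for no effect and enzyme-free control for full effect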
How it was run: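 RECQ1T1 50 nM; forked duplex (20 bp + 30-nt ss tails) 200 nM, ATP 2 mM final; pH 8.0, 2 mM MgCl2, 2.5 ug/ml poly(dI-dC); 15 min compound preincubation; discontinuous kinetic read over 2 h at RT.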

[10] = Quantitative high throughput screen for delayed death inhibitors of the malarial parasite plastid, 96 hour incubation (AID 488745); also: nearly all actives have a fitted effect of over 70% in size; also: potency is read from the fitted curve at half-maximal effect
How it was run: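 Readout is firefly luciferase luminescence from an integrated reporter in P. falciparum; lower signal marks inhibited growth. Cultures at 2% hematocrit and 0.1% parasitemia were treated with compound across two generations (96 h, 37 C, 5% CO2).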

[11] = Quantitative high throughput screen for delayed death inhibitors of the malarial parasite plastid, 48 hour incubation (AID 488752); also: nearly all actives have a fitted effect of over 65% in size; also: potency is read from the fitted curve at half-maximal effect
How it was run: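 First, compound was pinned into RPMI 1640 medium containing 0.5% Albumax. Next, reporter-parasite-infected erythrocytes were added to 2% hematocrit and 0.1% parasitemia. After 48 h at 37 C under 5% CO2, luciferase detection reagent was added and luminescence read.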

[12] = target: M-phase phosphoprotein 8 (Homo sapiens) (UniProt Q99549); test: qHTS Validation Assay for Inhibitors for MPP8 Chromodomain Interactions with Methylated Histone Tails (AID 488949); also: nearly all actives have a fitted effect of over 55% in size; also: potency is read from the fitted curve at half-maximal effect
How it was run: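 Chemiluminescent proximity assay: histidine-tag capture via nickel acceptor beads, biotin peptide via streptavidin donor beads. Protein and peptide each at 50 nM, pH 7.4, with 30 min incubations at room temperature for complex formation, compound exposure and bead binding.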

[13] = target: Transient receptor potential cation channel subfamily V member 1 (Homo sapiens) (UniProt Q8NER1); test: HTS Assay for Compounds that Act as Enhancers of the Vanilloid Receptor 1 (AID 488979); also: 0% is about no effect
How it was run: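 TRPV1 cells loaded with Fluo-8 calcium dye; compound added and Ca2+ signal (ex 480/em 520 nm) followed 3 min, then capsaicin at EC20 added and read 2 more min to detect enhancement.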

[14] = target: Thyrotropin receptor (Homo sapiens) (UniProt P16473); test: qHTS Assay for Antagonists of the Thyroid Stimulating Hormone Receptor (AID 488980); also: series mostly up to about 58 µM; 0% is about no effect
How it was run: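 Inhibition of TSH-stimulated cAMP accumulation was quantified by homogeneous time-resolved FRET in TSHR-transfected HEK293 cells. Agonist: TSH, 4 nM final (EC80).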

[15] = target: Thyrotropin-releasing hormone receptor (Homo sapiens) (UniProt P34981); test: qHTS for Small Molecule Agonists and Allosteric Enhancers of Human TRH Receptor: Validation Screen for Agonists (AID 493127;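 active = calcium activation more than 3 SD above the typical response in the agonist read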;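 also: intracellular calcium rise by fluo-8 fluorescence before TRH EC20 addition; 0% is about no effect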); settings: TRH receptor agonist cell assay; at 2 µM; hits give high values
How it was run: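 Compounds are added by online pintool to dye-loaded TRHR cells while fluorescence is recorded every second. A rise in calcium signal during the agonist read marks activation; a later 10 nM TRH addition (EC20) serves the separate enhancer mode.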

[16] = target: Galactokinase (Homo sapiens) (UniProt P51570); test: qHTS Validation Assay for Inhibitors of Human Galactokinase (GALK) (AID 493189); also: 0% is about no effect
How it was run: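 Enzyme activity is inferred from ATP consumption: human GALK phosphorylates galactose (100 uM) using 35 uM ATP for 1 h at room temperature, and luciferase-based Kinase-Glo Plus reports unconsumed ATP.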

[17] = target: Voltage-gated inwardly rectifying potassium channel KCNH2 (Homo sapiens) (UniProt Q12809); test: qHTS Assay for Small Molecule Inhibitors of the Human hERG Channel Activity (AID 588834);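 also: lower thallium flux fluorescence means stronger hERG block; nearly all actives have a fitted effect of over 50% in size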; also: potency is read from the fitted curve at half-maximal effect
How it was run: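 Homogeneous FluxOR thallium flux assay using hERG-expressing U2OS cells (BacMam). Compound treatment about 10 minutes preceded stimulation; reduced fluorescence taken as channel block.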

[18] = target: Rap guanine nucleotide exchange factor 3 (Homo sapiens) (UniProt O95398); test: Confirmatory qHTS for agonist of cAMP-regulated guanine nucleotide exchange factor 3 (EPAC1) (AID 1645881);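 also: EPAC1 catalysed release of BODIPY-GDP from Rap1B seen as fluorescence loss; 100% = effect of cAMP agonist control; nearly all actives have a fitted effect of over 75% in size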
[19] = target: Rap guanine nucleotide exchange factor 4 (Homo sapiens) (UniProt Q8WZA2); test: Confirmatory qHTS for agonist of cAMP-regulated guanine nucleotide exchange factor 4 (EPAC2) (AID 1645884);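 also: nucleotide exchange releases bodipy-GDP from Rap1 and this lowers its fluorescence; % is scaled to controls: 0 for no effect and ±100 for the full control effect; nearly all actives have a fitted effect of over 65% in size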
[20] = target: Cytochrome P450 2D6 (Homo sapiens) (UniProt P10635); test: qHTS Assay for Inhibitors and Substrates of Cytochrome P450 2D6 (AID 891); also: nearly all actives have a fitted effect of over 60% in size; also: potency is read from the fitted curve at half-maximal effect
How it was run: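 Luminescent read-out of luciferin formed by 5 nM human CYP2D6 demethylating 30 uM Luciferin-ME EGE (Km level) over 60 min at room temperature after NADPH regeneration addition. Data normalized to full inhibition by 1.43 uM quinidine.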

Thyrotropin-releasing hormone receptor (Homo sapiens), sequence (P34981 whole entry, looked up): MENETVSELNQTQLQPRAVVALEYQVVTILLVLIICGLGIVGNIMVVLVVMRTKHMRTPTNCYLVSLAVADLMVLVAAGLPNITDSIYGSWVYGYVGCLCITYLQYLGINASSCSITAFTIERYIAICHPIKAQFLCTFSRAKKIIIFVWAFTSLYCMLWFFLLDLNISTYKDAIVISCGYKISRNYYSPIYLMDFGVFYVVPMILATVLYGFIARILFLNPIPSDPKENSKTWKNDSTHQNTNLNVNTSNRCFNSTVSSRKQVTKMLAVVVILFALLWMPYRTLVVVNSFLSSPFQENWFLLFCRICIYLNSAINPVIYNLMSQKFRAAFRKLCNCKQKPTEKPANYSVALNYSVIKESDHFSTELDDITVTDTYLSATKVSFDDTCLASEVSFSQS
Cytochrome P450 2D6 (Homo sapiens), sequence (P10635 whole entry, looked up): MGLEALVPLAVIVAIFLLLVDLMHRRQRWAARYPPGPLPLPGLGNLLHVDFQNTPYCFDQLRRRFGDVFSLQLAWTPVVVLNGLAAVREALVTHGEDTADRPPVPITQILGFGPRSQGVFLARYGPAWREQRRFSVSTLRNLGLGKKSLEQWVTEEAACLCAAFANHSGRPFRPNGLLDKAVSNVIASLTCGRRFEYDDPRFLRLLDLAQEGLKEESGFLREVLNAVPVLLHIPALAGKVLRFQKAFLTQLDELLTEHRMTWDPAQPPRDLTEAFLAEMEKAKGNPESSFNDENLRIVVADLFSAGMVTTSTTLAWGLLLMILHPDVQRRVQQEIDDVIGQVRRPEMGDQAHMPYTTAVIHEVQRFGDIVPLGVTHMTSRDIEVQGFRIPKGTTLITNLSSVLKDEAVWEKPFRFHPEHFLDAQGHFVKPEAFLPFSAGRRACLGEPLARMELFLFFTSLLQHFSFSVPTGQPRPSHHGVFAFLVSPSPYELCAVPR
Transient receptor potential cation channel subfamily V member 1 (Homo sapiens), sequence (Q8NER1 whole entry, looked up): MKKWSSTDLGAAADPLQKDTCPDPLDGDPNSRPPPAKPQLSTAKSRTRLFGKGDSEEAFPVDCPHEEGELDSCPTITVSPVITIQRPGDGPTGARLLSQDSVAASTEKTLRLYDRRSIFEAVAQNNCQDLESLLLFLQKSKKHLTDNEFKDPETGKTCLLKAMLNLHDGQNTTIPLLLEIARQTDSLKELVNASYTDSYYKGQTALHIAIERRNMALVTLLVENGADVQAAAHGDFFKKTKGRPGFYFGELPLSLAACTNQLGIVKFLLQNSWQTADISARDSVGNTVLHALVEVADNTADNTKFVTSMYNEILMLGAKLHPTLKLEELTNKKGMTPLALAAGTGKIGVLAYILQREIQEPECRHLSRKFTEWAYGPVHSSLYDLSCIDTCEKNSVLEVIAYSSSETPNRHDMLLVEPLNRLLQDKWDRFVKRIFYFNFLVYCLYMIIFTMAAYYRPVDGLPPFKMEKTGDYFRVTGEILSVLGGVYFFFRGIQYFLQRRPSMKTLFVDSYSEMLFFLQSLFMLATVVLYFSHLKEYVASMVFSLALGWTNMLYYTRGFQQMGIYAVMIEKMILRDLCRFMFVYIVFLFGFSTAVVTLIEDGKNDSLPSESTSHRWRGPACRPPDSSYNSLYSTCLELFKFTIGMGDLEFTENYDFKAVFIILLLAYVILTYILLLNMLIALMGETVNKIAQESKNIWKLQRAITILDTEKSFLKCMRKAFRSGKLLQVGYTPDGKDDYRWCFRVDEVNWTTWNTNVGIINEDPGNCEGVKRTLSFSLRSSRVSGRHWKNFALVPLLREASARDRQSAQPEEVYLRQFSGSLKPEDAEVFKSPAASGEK
ATP-dependent DNA helicase Q1 (Homo sapiens), sequence (P46063 whole entry, looked up): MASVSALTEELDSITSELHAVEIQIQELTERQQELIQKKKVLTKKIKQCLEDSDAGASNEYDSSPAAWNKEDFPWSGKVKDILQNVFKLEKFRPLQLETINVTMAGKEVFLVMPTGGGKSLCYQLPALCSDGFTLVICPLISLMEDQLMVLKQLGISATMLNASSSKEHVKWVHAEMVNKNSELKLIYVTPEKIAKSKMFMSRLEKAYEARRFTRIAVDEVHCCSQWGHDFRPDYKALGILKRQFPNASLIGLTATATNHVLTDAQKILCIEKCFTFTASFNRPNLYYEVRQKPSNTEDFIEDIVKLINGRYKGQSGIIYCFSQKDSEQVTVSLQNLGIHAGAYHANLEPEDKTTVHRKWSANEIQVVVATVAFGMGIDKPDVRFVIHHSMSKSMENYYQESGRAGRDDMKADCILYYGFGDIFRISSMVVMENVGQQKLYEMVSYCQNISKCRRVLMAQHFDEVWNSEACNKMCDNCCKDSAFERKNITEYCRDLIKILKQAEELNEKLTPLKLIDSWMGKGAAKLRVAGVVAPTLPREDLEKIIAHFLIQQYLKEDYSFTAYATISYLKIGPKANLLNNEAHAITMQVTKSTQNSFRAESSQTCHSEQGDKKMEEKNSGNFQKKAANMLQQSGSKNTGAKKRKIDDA
Rap guanine nucleotide exchange factor 3 (Homo sapiens), sequence (O95398 whole entry, looked up): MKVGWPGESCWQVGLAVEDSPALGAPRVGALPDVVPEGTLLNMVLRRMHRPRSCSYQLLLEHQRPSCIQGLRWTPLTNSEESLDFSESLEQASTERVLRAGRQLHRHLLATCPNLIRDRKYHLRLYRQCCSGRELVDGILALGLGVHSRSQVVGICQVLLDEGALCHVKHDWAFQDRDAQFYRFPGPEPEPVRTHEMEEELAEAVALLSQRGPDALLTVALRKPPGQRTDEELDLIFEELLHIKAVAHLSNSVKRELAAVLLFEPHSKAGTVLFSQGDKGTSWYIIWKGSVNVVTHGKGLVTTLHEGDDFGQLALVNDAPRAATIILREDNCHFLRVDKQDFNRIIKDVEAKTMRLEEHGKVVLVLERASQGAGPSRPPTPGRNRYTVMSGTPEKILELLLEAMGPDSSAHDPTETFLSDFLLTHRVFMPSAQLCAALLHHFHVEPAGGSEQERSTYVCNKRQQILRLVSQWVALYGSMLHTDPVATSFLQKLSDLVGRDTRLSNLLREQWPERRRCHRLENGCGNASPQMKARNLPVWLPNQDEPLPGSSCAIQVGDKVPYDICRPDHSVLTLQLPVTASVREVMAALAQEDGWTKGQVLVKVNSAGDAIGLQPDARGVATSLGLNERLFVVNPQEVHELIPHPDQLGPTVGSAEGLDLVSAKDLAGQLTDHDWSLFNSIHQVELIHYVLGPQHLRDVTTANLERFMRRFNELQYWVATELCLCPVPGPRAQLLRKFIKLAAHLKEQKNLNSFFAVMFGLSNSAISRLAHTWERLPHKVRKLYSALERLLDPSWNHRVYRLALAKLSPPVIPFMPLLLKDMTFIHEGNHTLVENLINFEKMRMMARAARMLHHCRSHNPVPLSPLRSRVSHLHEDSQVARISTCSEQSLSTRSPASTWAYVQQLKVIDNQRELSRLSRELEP
DNA repair nuclease/redox regulator APEX1 (Homo sapiens), sequence (P27695 whole entry, looked up): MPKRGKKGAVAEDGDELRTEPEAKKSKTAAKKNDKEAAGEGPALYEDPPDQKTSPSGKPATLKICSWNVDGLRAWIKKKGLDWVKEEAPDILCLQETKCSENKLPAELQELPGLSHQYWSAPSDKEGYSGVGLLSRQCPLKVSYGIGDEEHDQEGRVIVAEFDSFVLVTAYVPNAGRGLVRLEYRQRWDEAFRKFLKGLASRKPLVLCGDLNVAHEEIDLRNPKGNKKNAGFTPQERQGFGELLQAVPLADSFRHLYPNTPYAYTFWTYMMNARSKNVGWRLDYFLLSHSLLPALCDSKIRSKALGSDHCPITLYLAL
Thyrotropin receptor (Homo sapiens), sequence (P16473 whole entry, looked up): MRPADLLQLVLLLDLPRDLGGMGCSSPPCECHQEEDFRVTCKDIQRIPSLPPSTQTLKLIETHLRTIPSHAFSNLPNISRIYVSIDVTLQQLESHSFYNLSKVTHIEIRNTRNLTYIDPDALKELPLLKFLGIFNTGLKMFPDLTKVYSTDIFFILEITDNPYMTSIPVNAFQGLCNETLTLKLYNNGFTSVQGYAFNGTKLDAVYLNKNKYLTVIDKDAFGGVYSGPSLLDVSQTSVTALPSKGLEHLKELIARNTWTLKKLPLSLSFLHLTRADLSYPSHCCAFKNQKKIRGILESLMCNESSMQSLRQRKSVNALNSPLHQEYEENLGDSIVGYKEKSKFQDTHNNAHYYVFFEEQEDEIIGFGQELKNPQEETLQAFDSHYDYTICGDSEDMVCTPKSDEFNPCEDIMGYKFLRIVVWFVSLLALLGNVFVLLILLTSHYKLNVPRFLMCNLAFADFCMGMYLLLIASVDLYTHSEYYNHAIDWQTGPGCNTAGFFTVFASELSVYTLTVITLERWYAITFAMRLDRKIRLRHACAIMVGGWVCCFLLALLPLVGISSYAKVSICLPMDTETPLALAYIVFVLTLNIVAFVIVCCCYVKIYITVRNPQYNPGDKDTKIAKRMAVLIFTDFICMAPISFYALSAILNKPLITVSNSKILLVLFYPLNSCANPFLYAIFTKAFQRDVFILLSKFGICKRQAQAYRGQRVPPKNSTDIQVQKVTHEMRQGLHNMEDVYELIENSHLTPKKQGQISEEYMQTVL
Galactokinase (Homo sapiens), sequence (P51570 whole entry, looked up): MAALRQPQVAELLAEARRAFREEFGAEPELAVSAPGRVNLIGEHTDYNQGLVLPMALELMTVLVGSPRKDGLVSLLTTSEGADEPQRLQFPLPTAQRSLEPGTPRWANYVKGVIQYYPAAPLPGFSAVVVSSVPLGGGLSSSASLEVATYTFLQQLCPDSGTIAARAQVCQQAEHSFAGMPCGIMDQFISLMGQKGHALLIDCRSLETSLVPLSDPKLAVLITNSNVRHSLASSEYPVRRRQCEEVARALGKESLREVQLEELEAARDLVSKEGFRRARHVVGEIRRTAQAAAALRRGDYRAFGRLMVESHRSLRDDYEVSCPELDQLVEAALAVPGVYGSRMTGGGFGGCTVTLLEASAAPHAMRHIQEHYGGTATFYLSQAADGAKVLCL

CNC(=O)[C@H]1O[C@@H](n2cnc3c(N)ncnc32)[C@H](O)[C@H]1O
inactive: outcome [1] | outcome [2] | Potency [3] | Potency [4] | Potency [5] | Potency [6] | Potency [7] | Potency [8] | outcome [9] | Potency [10] | Potency [11] | Potency [12] | outcome [13] | outcome [14] | activation [15] -0.0625% | outcome [16] | Potency [17]

Nc1c2ccccc2nc2ccccc12 (tested in a mixture with another compound)
inactive: Potency [18] | Potency [19]

CCC(=O)OC1CCC2C3CCc4cc(O)ccc4C3CC[C@]12C (stereo not given in full)
inactive: Potency [18] | Potency [19]

COc1cc(C)c(C(=O)Oc2cc(C)c(C(=O)O)c(O)c2C)c(OC)c1C
inactive: Potency [18] | Potency [19]

C[C@@H](Oc1ccc(Oc2cnc3ccc(Cl)cc3n2)cc1)C(=O)O
inactive: outcome [2] | Potency [4] | Potency [5] | Potency [6] | Potency [7] | Potency [8] | outcome [9] | Potency [10] | Potency [11] | Potency [12] | outcome [13] | outcome [14] | activation [15] -0.0625% | outcome [16] | Potency [17]

CC#C[C@]1(O)CC[C@H]2C3CCC4=CC(=O)CCC4=C3[C@@H](c3ccc(N(C)C)cc3)C[C@@]21C (stereo not given in full)
inactive: outcome [1] | outcome [2] | outcome [9] | outcome [13] | outcome [14] | activation [15] 28.5% | outcome [16]
active: Potency [3] 11.2 µM | Potency [4] 10 µM | Potency [5] 10 µM | Potency [7] 5.01 µM | Potency [8] 12.6 µM | Potency [10] 11.7 µM | Potency [12] 15.8 µM

Nc1ncnc2c1ncn2[C@@H]1O[C@H](COP(=O)(O)OP(=O)(O)OP(=O)(O)OP(=O)(O)OC[C@@H]2O[C@H](n3cnc4c(N)ncnc43)[C@@H](O)[C@@H]2O)[C@H](O)[C@H]1O
inactive: outcome [1] | outcome [2] | Potency [6] | outcome [9] | Potency [10] | Potency [11] | Potency [12] | outcome [13] | outcome [14] | activation [15] 13.9% | Potency [17]

CN1CCc2c(cc(O)c(O)c2Cl)C(c2cccc(Cl)c2)C1 (stereo not given)
inactive: outcome [1] | outcome [2] | outcome [9] | outcome [13] | outcome [14] | activation [15] 0.0625% | outcome [16]
active: Potency [3] 5.01 µM | Potency [4] 3.55 µM | Potency [5] 10 µM | Potency [6] 11.2 µM | Potency [7] 5.01 µM | Potency [8] 8.91 µM | Potency [10] 18.5 µM | Potency [12] 39.8 µM | Potency [17] 12.6 µM

COc1cc2c3cc1Oc1c(OC)c(OC)cc4c1[C@@H](Cc1ccc(O)c(c1)Oc1ccc(cc1)C[C@@H]3N(C)CC2)N(C)CC4
inactive: Potency [20]

COC(=O)CC1C2(C)CC34OC5(C)O[C@@]6(C7/C(=C(/OC)C(C)C)C(=O)OC(c8ccoc8)[C@@]7(C)C(OC(=O)C(C)C)C(OC)[C@]6(O5)[C@@]13C)C(OC)[C@]4(OC)C2OC(C)=O (stereo not given in full)
inactive: Potency [18] | Potency [19]

C=C[C@](C)(O)CCC1C(=C)CC(OC(C)=O)C2C(C)(C)CCCC12C (stereo not given in full)
inactive: Potency [18] | Potency [19]

Nc1ncnc2c1nc(Br)n2C1O[C@H]2COP(=O)(O)O[C@@H]2C1O (stereo not given in full)
active: Potency [3] 12.6 µM | Potency [7] 5.62 µM | Potency [8] 6.31 µM
inactive: outcome [1] | outcome [2] | outcome [9] | Potency [11] | outcome [13] | outcome [14] | activation [15] 0.688% | outcome [16] | Potency [17]

O=C1C=CC2=C3c4cc(O)c(O)cc4CC3(O)COC2=C1O (stereo not given)
inactive: Potency [18] | Potency [19]

COc1ccccc1-c1nc(N(C)C)c2ccccc2n1
active: Potency [20] 3.16 µM

COc1ccccc1CNc1ncncc1-c1ccccc1OC
inactive: Potency [18] | Potency [19]

CN(C)CCCO[C@H]1C([C@H](O)CO)O[C@@H]2OC(C)(C)O[C@@H]21 (stereo not given in full)
inactive: outcome [1] | outcome [2] | Potency [3] | Potency [4] | Potency [5] | Potency [6] | Potency [7] | Potency [8] | outcome [9] | Potency [10] | Potency [11] | Potency [12] | outcome [13] | activation [15] 0.75% | outcome [16] | Potency [17]

NC(=NCc1ccc(Cl)c(Cl)c1)NC(=O)c1nc(Cl)c(N)nc1N
active: Potency [3] 0.891 µM | Potency [4] 0.282 µM | Potency [5] 0.398 µM | Potency [6] 1.58 µM | Potency [7] 1 µM | Potency [8] 0.501 µM | Potency [10] 0.586 µM | Potency [11] 370 nM | Potency [12] 50.1 µM | Potency [17] 2 µM
inactive: outcome [1] | outcome [2] | outcome [9] | outcome [14] | activation [15] 4.94% | outcome [16]

COC(=O)c1c(C)c2c(c(C)c1O)OC(=O)c1c(C)c(Cl)c(O)c(Cl)c1O2
inactive: Potency [18] | Potency [19]

CN(C)Cc1ccccc1-c1cc(NCc2cccs2)ncn1
active: Potency [20] 2 µM

COc1ccccc1-c1nccc(NCc2ccccc2)n1
active: Potency [20] 3.98 µM

COc1ccccc1CNc1ncnc2ccc(-c3ccoc3)cc12
active: Potency [20] 3.16 µM

COc1cccc(-c2ccc3ncnc(NCCc4c[nH]c5ccc(OC)cc45)c3c2)c1
active: Potency [20] 2.51 µM

CN1CCN(c2ncc3nc(-c4cccc(C#N)c4)c(=O)n(C[C@H]4CCCO4)c3n2)CC1
inactive: Potency [20]
